From PubChem BioAssay
The full list was thinned out, with hits kept by preference.
p53 reactivator = qHTS assay for re-activators of p53 using a Luc reporter | H1299 p53-A138V BP100-luciferase reporter, luminescence, 24 h | actives 0.063% (n = 320,000) | Potency, µM (doses to about 92.2 µM), for inactives: top-dose activity change, positive = activation, usual class: activators; active = well fitted activation curve with a large enough effect; inconclusive = small, poorly fitted or top-dose-only effect; inactive = no such curve, though single readings can be large or run the other way; also: potency is read from the fitted curve at half-maximal effect; % of control where 0% means no effect; nearly all actives have a fitted effect of over 45% in size
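p53-null H1299 cells stably carrying temperature-sensitive p53-A138V and a BP100-luciferase reporter were pinned with compounds (4-point, 1:5 series) and held 24 hrs at 37 deg C. Luminescence was read 10 min after detection reagent.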
MLL CXXC-DNA inh = qHTS Fluorescence Polarization Assay for Inhibitors of MLL CXXC domain - DNA interaction; Histone-lysine N-methyltransferase 2A (Homo sapiens), Q03164; MLL-CXXC / FITC-HOXA9 DNA fluorescence polarization; Potency, µM (titrated, usually from 115 µM), for the others: top-dose activity change, negative = inhibition, hits mostly inhibitors; actives 0.037% (n = 290,000); AID 2662, 2010; active = well fitted inhibition curve with a large enough effect in the polarisation, with a control signal flat, not every such curve was filed as active; inconclusive = small, poorly fitted or top-dose-only effect, or effect the other way, or a change in a side signal; inactive = no such curve, though single readings can be large or run the other way; the % refers to the polarisation; also: potency is read from the fitted curve at half-maximal effect
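Fluorescence polarization: 7 uM MLL-CXXC (stock) preincubated 5 min with compounds, then 50 nM fluorescein-HOX-A9 DNA (stock) added; 30 min ambient. Buffer 50 mM Tris-HCl pH 7.5, 50 mM NaCl, 1 mM DTT, 0.05% BSA.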
ClpP mod = qHTS Assay for Activators of ClpP. actives 1.9% (n = 340,000). ATP-dependent Clp protease proteolytic subunit (Bacillus subtilis (strain 168)), P80244. purified B. subtilis ClpP, FRET peptide cleavage, 20 min. AID 651965, 2013. Potency, µM (top dose mostly 57.5 µM), for inactives: at the top dose activity change, negative = active; active = well fitted falling curve with a large enough effect; inconclusive = small, poorly fitted or top-dose-only effect; inactive = no such curve, though single readings can be large or run the other way; also: potency is read from the fitted curve at half-maximal effect; the source files actives as falling curves though it sought activators and does not explain the sign; nearly all actives have a fitted effect of over 65% in size
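Buffer: 100 mM Tris/HCl pH8, 100 mM KCl, 0.05% low protease BSA, 2.5% glycerol, 0.01% Tween-20. ClpP 10 microg/mL final; 20 min RT; delta FRET normalized to ADEP and DMSO controls.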
Menin MLL FP FL = qHTS Assay for Inhibitors Targeting the Menin-MLL Interaction in MLL Related Leukemias: Competition With Fluorescein Labeled MLL-derived Peptide; FP activity change, % at 61.4 µM; 290,000 tested, under 10 active; Fluorescence polarization, fluorescein-MLL peptide displacement from menin; active = well fitted curve in the direction sought with a large enough effect in the polarisation, not every such curve was filed as active; inconclusive = small, poorly fitted or top-dose-only effect, or effect the other way, or a change in a side signal; inactive = no such curve, though single readings can be large or run the other way; the % refers to the polarisation; also: % of control where 0% means no effect
Menin-MLL TR inh = qHTS Assay for Inhibitors Targeting the Menin-MLL Interaction in MLL Related Leukemias: Competition With Texas Red Labeled MLL-derived Mutant Peptide | Potency, µM (titrated, usually from 61.6 µM), inactives show at the top dose FP activity change, negative = inhibition, actives largely listed as inhibitors | Menin + Texas Red MLL mutant peptide, fluorescence polarization | actives 0.23% (n = 270,000) | O00255; active = well fitted inhibition curve with a large enough effect in the polarisation, with a control signal flat, not every such curve was filed as active; inconclusive = small, poorly fitted or top-dose-only effect, or effect the other way, or a change in a side signal; inactive = no such curve, though single readings can be large or run the other way; the % refers to the polarisation; also: potency is read from the fitted curve at half-maximal effect; % of control where 0% means no effect
Target sequence (O00255 whole entry, looked up): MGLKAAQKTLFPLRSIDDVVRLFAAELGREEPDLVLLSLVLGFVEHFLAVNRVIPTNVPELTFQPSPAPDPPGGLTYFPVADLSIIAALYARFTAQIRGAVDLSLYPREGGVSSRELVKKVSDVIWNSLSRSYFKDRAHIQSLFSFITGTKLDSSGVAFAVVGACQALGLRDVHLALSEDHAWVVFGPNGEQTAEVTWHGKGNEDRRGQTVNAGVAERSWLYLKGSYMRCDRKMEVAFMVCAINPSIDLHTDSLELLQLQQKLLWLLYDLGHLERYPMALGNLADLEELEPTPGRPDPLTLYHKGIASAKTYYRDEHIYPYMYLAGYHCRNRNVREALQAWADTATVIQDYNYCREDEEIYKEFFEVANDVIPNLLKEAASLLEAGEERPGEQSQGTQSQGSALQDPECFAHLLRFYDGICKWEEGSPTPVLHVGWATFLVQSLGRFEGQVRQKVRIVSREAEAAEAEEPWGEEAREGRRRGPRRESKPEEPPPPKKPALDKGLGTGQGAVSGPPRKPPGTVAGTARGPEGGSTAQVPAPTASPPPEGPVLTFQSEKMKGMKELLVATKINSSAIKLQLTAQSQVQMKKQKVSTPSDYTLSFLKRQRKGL
* hit, by the source's call; ? = inconclusive; . = no result given; [ ] = another dose, or the depositor's remark.

SMILES	p53 reactivator	MLL CXXC-DNA inh	ClpP mod	Menin MLL FP FL	Menin-MLL TR inh
Cc1cc(CNC(=O)C2CCC(=O)N(Cc3cccc(C(F)(F)F)c3)C2)no1 (stereo not given)	6%	-3%	1%	0	-6%
CCOC(=O)c1c(C)[nH]c(CCC(=O)NCCCN2CCN(c3ccccc3F)CC2)c1C	.	.	-1%	.	.
CC[n+]1cccc(Br)c1	.	.	-1%	.	.
Cc1ccc(CNC(=O)c2ccccc2NS(C)(=O)=O)cc1	10%	8%	28µM*	1	10%
O=C(Nc1nnc(CSCc2ccc(Cl)cc2)s1)c1cccc([N+](=O)[O-])c1	-12%	9%	25µM*	1	?
C=C(Cl)COc1ccc2c(CC)cc(=O)oc2c1	12%	-3%	25µM*	5	0%
COC(=O)/C=C/c1ccc2c(c1)S(=O)(=O)N(C1CCCC1)[C@H]2CC(=O)OC	.	.	-6%	.	.
CCOC(=O)CCc1c(C)c2ccc(OCC(=O)N3CCOCC3)c(C)c2oc1=O	-15%	16%	10µM*	-3	-12%
CCOc1cc(CNc2ccc(N(C)C)cc2)cc(Br)c1OCC(=O)NC(C)(C)C	19%	1%	-16%	-3	?
O=c1[nH]c2cc3c(cc2cc1CN(CCO)S(=O)(=O)c1ccccc1Cl)OCCO3	2%	4%	28µM*	0	6%
CCCCCCCCCCCCCCCCn1cc[n+](Cc2ccccc2)c1C	.	.	.	-20	22µM*
CN(C)c1ccc(/C=C2\C=Cc3ccccc32)cc1Cl	.	.	-1%	.	.
CCOC(=O)C1CCN(C(=O)Cn2c(-c3cccs3)cc3cc(Cl)ccc32)CC1	.	.	35µM*	.	.
O=C(O)CCCC(=O)Nc1cccc(-c2nc3ccccc3[nH]2)c1	21%	-7%	25µM*	-1	-18%
Cc1cc(NCCCO)n2c(nc3ccccc32)c1C#N	-2%	11%	.	8	-12%
CN(C)C(=O)c1ccc(NC(=O)Cn2nnnc2-c2ccccc2F)cc1	.	.	2%	.	.
COc1ccc(-c2nnc(NC(=O)CSc3ccccc3)s2)cc1OC	10%	-3%	22µM*	-2	-3%
COc1cc(/C=N/c2oc(-c3ccccc3)cc2C#N)ccc1O	7%	75%	3.5µM*	15	36%
COc1ccc(-c2cc(C(=O)NCCc3ccccc3)c3c(-c4ccc(Cl)cc4)[nH]nc3n2)cc1	.	.	4%	.	.
COc1ccccc1CO/N=C/c1cccn1-c1nccc(N(C)C)c1C#N	-4%	3%	1%	4	2%
Cc1oc2cc(O)ccc2c(=O)c1-c1cnn(-c2ccccc2)c1	10%	3%	32µM*	2	28%
O=P(CCNCc1ccco1)(c1ccccc1)c1ccccc1	1%	15%	4µM*	-4	-1%
COc1cc2c(C#N)c(N3CCN(c4ccccc4OC)CC3)nc(N)c2c(N)n1	-4%	10%	32µM*	-1	?
Clc1ccc2c(NCc3ccccc3)ccnc2c1	-6%	-4%	.	-5	-4%
COc1ccccc1-c1c(C)c(C)nc(N)c1C#N	-11%	-1%	22µM*	-3	-4%
SMILES	p53 reactivator	MLL CXXC-DNA inh	ClpP mod	Menin MLL FP FL	Menin-MLL TR inh
Cc1nn(CCc2nn[nH]n2)c2nc(C(F)(F)F)cc(C(F)(F)F)c12	-1%	-8%	10µM*	1	4%
Cc1cccc(OCCC(=O)NO)c1	.	.	2%	.	.
Cc1cc(=O)oc2cc(OCC(=O)NC3CCCC3)ccc12	.	1%	5%	-2	-2%
Cc1cc(C)cc(NC(=O)c2ccc(NC(=O)C3C4CC5OC(=O)C3C5C4)cc2)c1 (stereo not given)	-6%	6%	32µM*	-2	4%
COc1cccc(S(=O)(=O)Nc2ccc3c(c2)OCCO3)c1	24%	-8%	14µM*	-3	1%
O=C(COc1cccnc1[N+](=O)[O-])N1CCN(S(=O)(=O)c2ccccc2)CC1	-13%	3%	4%	4	-29%
Cc1ccc2c(CN3CCN(Cc4ccccc4)CC3)cc(=O)oc2c1C	-6%	-1%	.	3	?
CCOC(=O)Cn1nc(/C=C/c2ccc(C)cc2)ccc1=O	5%	1%	32µM*	3	-12%
CC(=O)OC[C@H]1O[C@@H](Sc2cccc3cccnc23)[C@H](OC(C)=O)[C@@H](OC(C)=O)[C@@H]1OC(C)=O	-11%	6%	14µM*	2	5%
COc1ccc(C(CC(=O)O)NC(=O)Cc2ccccc2)cc1OC (stereo not given)	-8%	1%	-4%	1	-1%
COC(=O)c1[nH]c2ccc(Cl)cc2c1NC(=O)C1CC1	-16%	2%	32µM*	4	8%
COc1ccc(Br)c(C(=O)N2CCN(S(=O)(=O)/C=C/c3ccccc3)CC2)c1	-3%	?	28µM*	-1	2%
CC1(C)CC(NC(=S)NC2CC2)CC(C)(C)N1	-2%	0%	35µM*	0	8%
COc1ccc(NC(=O)c2cc(-c3ccc(C)o3)nc3ccccc23)cc1OC	?	3%	3.5µM*	2	6%
Cc1cccc(Cc2c(C)nc3c(C(=O)NCc4ccco4)cnn3c2C)c1	-16%	2%	32µM*	3	?
CCN(CC)CCCNC(=O)CCC(=O)NNc1nc2ccccc2c2nc(C)nn12	3%	5%	-4%	-3	-1%
CCN(CC)c1ccc2cc(-c3nc(-c4ccccc4F)no3)c(=O)oc2c1	.	.	25µM*	.	.
COc1ccc(-c2ncccc2OC(=O)C23CC4CC(CC(C4)C2)C3)cc1	11%	13%	25µM*	1	?
O=C(CSc1nnnn1-c1cccnc1)Nc1ccccc1F	.	-10%	28µM*	2	5%
C=C(Cl)COc1ccc2c(C)cc(=O)oc2c1	14%	7%	10µM*	-2	-4%
CC(C)CN(CC(C)C)c1ccc(/C=C/c2ccnc3ccccc23)cc1	.	.	0%	.	.
COC(=O)c1ccccc1NC(=O)NCc1ccco1	-9%	5%	28µM*	0	-10%
COc1ccc([N+](=O)[O-])cc1NC(=O)c1ccccc1SC	16%	13%	28µM*	-7	18%
CCOC(=O)N/N=C1/C[C@@H](O)[C@@H](O)[C@@H]2[C@H]3C(=O)N(c4ccc(F)cc4F)C(=O)[C@@H]3CC[C@H]12	.	.	.	-4[11.7 µM]	19%[11.7 µM]
